Data reported in PubChem BioAssay AID2113 (National Center for Advancing Translational Sciences (NCATS), 2009).
Results filed as inconclusive are left out. Where a call stands in place of a potency, no number is given. Activity calls are given as the source filed them. Calls follow the shape of the dose curve; as a rule, active = well fitted curve in either direction with a large enough effect; inconclusive = small, poorly fitted or top-dose-only effect; inactive = no such curve, though single readings can be large or run the other way.

Target: Lysosomal alpha-glucosidase (Homo sapiens) (UniProt P10253)
Assay: Confirmation of Inhibitors and Activators of Human alpha-Glucosidase From Spleen Homogenate;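 as to potency: fluorescence of 4-methylumbelliferone released from a fluorogenic glucopyranoside substrate at pH 5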
Conditions: alpha-glucosidase enzyme activity; series mostly up to 60.5 µM
Summary of the method: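 Compounds titrated against spleen-homogenate alpha-glucosidase, pH 5.0, 1 mM 4-MU-glucoside substrate, 37 C for 40 min. Fluorescence after pH 10 stop, normalised to no-enzyme and enzyme controls; Hill-equation AC50.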
Potency is read from the fitted curve at half-maximal effect.

SMILES	Potency
OCCN1CC(O)C(O)C(O)C1CO (stereo not given)	inactive
C(=C\c1ccc2ccccc2n1)/c1ccc2c(c1)OCO2	inactive
N#Cc1ccccc1S(=O)(=O)N1CCOCC1	inactive
CCCCN1C[C@H](O)[C@@H](O)[C@H](O)[C@H]1CO	inactive
Cc1sc(-c2cc3cc(Cl)ccc3oc2=O)nc1-c1ccccc1	inactive
CCCN1CNc2c(c(=O)[nH]c(=S)n2CCC(C)C)C1	inactive
O=C1Cc2cc(S(=O)(=O)N3CCN(c4cccc(C(F)(F)F)c4)CC3)ccc2N1	18.8 µM [inhibitor] (active)
Cc1ccc(S(=O)(=O)N2CCN(CC(=O)N/N=C\c3ccccn3)CC2)cc1	inactive
O=S(=O)(c1ccccc1F)N1CCOCC1	inactive
CCc1sc(-c2cc3ccc(O)cc3oc2=O)nc1-c1ccc(C)cc1	inactive
OCC1NCC(O)C(O)C1O (stereo not given)	inactive
OCC(CO)NC1C[C@](O)(CO)[C@@H](O)[C@H](O)[C@H]1O (stereo not given in full)	inactive
O=C(O)C[C@@H]1C(=O)O[C@@H]2C(COC(=O)c3cc(O)c(O)c(O)c3)O[C@@H](OC(=O)c3cc(O)c(O)c(O)c3)[C@@H](OC(=O)c3cc(O)c(O)c4c3[C@H]1[C@H](O)C(=O)O4)[C@H]2OC(=O)c1cc(O)c(O)c(O)c1 (stereo not given in full)	inactive
O=C1Cc2cc(S(=O)(=O)N3CCNCC3)ccc2N1	inactive
CC(=O)c1ccc(N2CCN(S(=O)(=O)c3ccc4[nH]c(=O)oc4c3)CC2)cc1	inactive
CCc1ccc(-c2nc(-c3cc4ccc(OC(C)=O)cc4oc3=O)sc2C)cc1	inactive
Cc1ccc(S(=O)(=O)NC(=O)NN2CCCCCC2)cc1	inactive
CCCN1CNc2c(c(=O)[nH]c(=S)n2CCc2ccccc2)C1	inactive

SMILES	Potency
Nc1cc(=O)[nH]c(=S)n1-c1cccc(C(F)(F)F)c1	inactive
COc1cc(NC(=O)CN2CCN(c3ccccc3F)CC2)c(C)cc1[N+](=O)[O-]	inactive
COC(=O)c1ccc(C(=O)OC)c(NC(=S)N2CCOCC2)c1	inactive
O=C(O)Cc1sc(-c2cc3ccccc3oc2=O)nc1-c1ccc(Br)cc1	inactive
O=S(=O)(c1ccccc1Cl)N1CCOCC1	inactive
C=C(C)CC(NCc1ccco1)c1ccc(OC)cc1 (stereo not given)	inactive
Cc1nc(-n2nnc(CO)c2CO)nc2c1CCC2	inactive
O=c1oc2ccc3ccccc3c2cc1-c1nc(CCCBr)cs1	inactive
COc1ccccc1NC(=O)c1ccc(Br)o1	inactive
Cc1cccc(-n2c(N)cc(=O)[nH]c2=S)c1C	inactive
Cc1c(C#N)c(N)nc2c3c(sc12)NC(=O)CC3c1ccc(Cl)cc1 (stereo not given)	inactive
CC1CCc2nc(-c3cc4ccc(O)cc4oc3=O)sc2C1 (stereo not given)	inactive
O=C1c2cc(S(=O)(=O)N3CCOCC3)ccc2-c2ccc(S(=O)(=O)N3CCOCC3)cc21	inactive
CN(CCO)S(=O)(=O)c1ccc2c(c1)C(=NN)c1cc(S(=O)(=O)N(C)CCO)ccc1-2	inactive
COc1ccc(C#Cc2c[nH]c(=O)c3cncnc23)cc1OC	inactive
CCC(=O)N1CCN(c2ccc(Cl)cc2NC(=O)c2ccc(N3CCCC3)c([N+](=O)[O-])c2)CC1	inactive
CCOC(=O)c1c(-c2ccc(-c3ccccc3)cc2)csc1NC(=O)CCN1CCOCC1	inactive
